M1 PAM – potentiates human M1 receptor response to acetylcholine; 360,000 tested, 0.088% active; activation, % at 3 µM; CHO-K1 hM1, Fluo-8 calcium fluorescence, ACh EC20; 0% = ACh EC20, 100% = maximal ACh; in the data active means activation above about 19%, passing the limit was not always enough
M4 ag – CHRM4 agonism in calcium assay; P08173; CHO-K1 hM4/Gqi5, Fluo-8 calcium fluorescence; vehicle 0%, full acetylcholine response 100%; activation, % at 3 µM; 360,000 tested, 0.14% active; AID 624127;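 active means activation above the run mean over all test wells plus 3 SD, cut at about 32% in these data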;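 further: peak over basal fluorescence ratio per well then scaled between controls; 0% = DMSO wells and 100% = acetylcholine at EC100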
Target sequence (P08173 whole entry, looked up): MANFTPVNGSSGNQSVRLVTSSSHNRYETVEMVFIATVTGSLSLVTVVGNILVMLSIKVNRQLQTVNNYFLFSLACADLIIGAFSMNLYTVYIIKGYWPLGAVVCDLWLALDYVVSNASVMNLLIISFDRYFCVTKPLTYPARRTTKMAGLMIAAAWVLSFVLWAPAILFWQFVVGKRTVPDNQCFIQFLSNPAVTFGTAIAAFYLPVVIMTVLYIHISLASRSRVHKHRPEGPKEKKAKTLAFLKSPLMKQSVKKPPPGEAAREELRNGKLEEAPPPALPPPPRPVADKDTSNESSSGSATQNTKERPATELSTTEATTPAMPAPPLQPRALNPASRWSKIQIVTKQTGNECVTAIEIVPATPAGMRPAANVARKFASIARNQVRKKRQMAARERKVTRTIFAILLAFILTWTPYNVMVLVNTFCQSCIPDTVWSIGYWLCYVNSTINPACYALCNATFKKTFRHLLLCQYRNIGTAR
CHRM1 agonist – activates human CHRM1 receptor. P11229. CHO-K1 hM1, Fluo-8 calcium fluorescence, agonist mode; 0% DMSO, 100% acetylcholine EC100. activation, % at 3 µM. 360,000 tested, 0.33% active. AID 588814;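 active means activation above the run's mean compound activation plus 3 SD, cut at about 16% in these data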;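 further: peak over basal fluorescence ratio within a 140 s kinetic read after compound addition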
CHRM4 PAM – potentiates acetylcholine response at human M4 receptor; 360,000 tested, 0.4% active; P08173; activation, % at 3 µM; CHO-K1 hM4/Gqi5, Fluo-8 calcium fluorescence, ACh EC20; 0% = ACh EC20, 100% = maximal ACh;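 active means activation above its plate's cutoff, the mean activation of sample wells plus 3 SD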
CHRM1 antagonist – human CHRM1 antagonism; inhibition, % at 3 µM; AID 588852; P11229; CHO-K1 hM1, Fluo-8 calcium fluorescence, ACh EC80 antagonist; 360,000 tested, 1.3% active;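 active means percent inhibition above its own plate's cutoff, namely the mean of that plate's compound wells plus 3 SD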;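 further: peak over basal fluorescence ratio during 140 s after agonist addition; 0% = ACh EC80 plus DMSO and 100% = DMSO alone without agonist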
CHRM4 antagonist – CHRM4 antagonism in calcium assay; P08173; CHO-hM4 cells, ACh EC80, Fluo-8 calcium fluorescence; inhibition, % at 3 µM; 360,000 tested, 0.73% active; AID 624125;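 active means inhibition above its plate's cutoff, the mean inhibition of sample wells plus 3 SD, cut at about 27% in these data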;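 further: 0% = acetylcholine EC80 with DMSO and 100% = DMSO without agonist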
* = called active by the depositor. The list is not random: actives were taken first. Their share in the collection is about 2.2%.

What do the screens show for `CCOC(=O)C1CCN(C(=O)c2sc3nc(-c4ccccc4)cn3c2C)CC1`?
M1 PAM: 6; M4 ag: 1; CHRM1 agonist: -6; CHRM4 PAM: -10; CHRM1 antagonist: -8; CHRM4 antagonist: 9

Results for Cc1c(NC(=O)c2ccc(N(C)S(=O)(=O)c3ccccc3)cc2)c(=O)n(-c2ccccc2)n1C ?
M1 PAM: -6; M4 ag: 1; CHRM1 agonist: -15; CHRM4 PAM: 4; CHRM1 antagonist: 7; CHRM4 antagonist: -5

What do the screens show for `CCN(CC)c1ncn(Cc2c(Cl)cccc2Cl)c2ncnc1-2`?
M1 PAM: 2; M4 ag: 1; CHRM1 agonist: -3; CHRM4 PAM: 52*; CHRM1 antagonist: -12; CHRM4 antagonist: 20

What do the screens show for `CCOC(=O)C1(Cc2cccc(Cl)c2)CCCN(C(=O)CCOC)C1` (configuration not stated)?
M1 PAM: 1; M4 ag: 2; CHRM1 agonist: -1; CHRM4 PAM: 24*; CHRM1 antagonist: -9; CHRM4 antagonist: -15

How did O=C(O)c1cccc(Cn2c(Cl)c(/C=N/NC(=O)c3ccccc3)sc2=O)c1 do in these assays?
M1 PAM: 7; M4 ag: 0; CHRM1 agonist: -2; CHRM4 PAM: 6; CHRM1 antagonist: -1; CHRM4 antagonist: -5

How did Cc1cccc(C)c1NC(=O)c1ccc([N+](=O)[O-])s1 do in these assays?
M1 PAM: 4; M4 ag: 2; CHRM1 agonist: -5; CHRM4 PAM: 25*; CHRM1 antagonist: -11; CHRM4 antagonist: -16

Results for CCCCC1(Cc2ccc([N+](=O)[O-])cc2)C(=O)N(c2ccccc2)N(c2ccccc2)C1=O ?
M1 PAM: -9; M4 ag: 2; CHRM1 agonist: -2; CHRM4 PAM: -9; CHRM1 antagonist: 36*; CHRM4 antagonist: 14

What do the screens show for `O=C1NC[C@@H](CCCCN2C[C@H](Cc3ccccc3)N(Cc3ccccc3)C(=O)C2=O)N(CC2CCCCC2)C1=O`?
M4 ag: 0; CHRM4 PAM: 4; CHRM4 antagonist: 1

Results for COc1cccc(C2c3[nH]c4ccccc4c3CCN2Cc2cnc(C)s2)c1OC (configuration not stated) ?
M1 PAM: -34; M4 ag: -1; CHRM1 agonist: -16; CHRM4 PAM: -19; CHRM1 antagonist: 35*; CHRM4 antagonist: 23

Results for CC(C)c1ccc(OCC(=O)NC(=S)Nc2ccc3c4c(cccc24)CC3)cc1 ?
M1 PAM: 7; M4 ag: 2; CHRM1 agonist: -2; CHRM4 PAM: 5; CHRM1 antagonist: -4; CHRM4 antagonist: 30*

Results for COCCN(C(=O)COC(=O)c1cccnc1SC)c1c(N)n(Cc2ccccc2)c(=O)[nH]c1=O ?
M1 PAM: 16; M4 ag: 1; CHRM1 agonist: 2; CHRM4 PAM: 22*; CHRM1 antagonist: -10; CHRM4 antagonist: -13

How did O=C(O)c1cc(S(=O)(=O)N2CCN(C(=O)c3ccco3)CC2)c(Cl)cc1Cl do in these assays?
M1 PAM: 9; M4 ag: 2; CHRM1 agonist: 0; CHRM4 PAM: 14*; CHRM1 antagonist: -20; CHRM4 antagonist: -30

Results for COCCN(C(=O)COC(=O)c1cccnc1Cl)c1c(N)n(Cc2ccccc2)c(=O)[nH]c1=O ?
M1 PAM: 3; M4 ag: 3; CHRM1 agonist: -1; CHRM4 PAM: 3; CHRM1 antagonist: -7; CHRM4 antagonist: 1

How did COc1ccc(CN(C)C(=O)C(Cc2ccccc2)NC(=O)c2ccccc2)cc1F (configuration not stated) do in these assays?
M1 PAM: -17; M4 ag: 19; CHRM1 agonist: -2; CHRM4 PAM: -12; CHRM1 antagonist: 42*; CHRM4 antagonist: 21

Source: PubChem (The Scripps Research Institute Molecular Screening Center)
